From ChEMBL document CHEMBL1201862, “PubChem BioAssay data set” (2004) come the findings set out here.

Among all 400,000 compounds or so, about 2,100 (0.53%) were called active. Inconclusive results (about 14%) are left out. No rule for the calls is given here. For the sample, actives were picked, then their nearest neighbours and some compounds at random.

The target in the experiment is Ataxin-2 (Homo sapiens) (UniProt Q99700). The experiment can be described thus: qHTS for Inhibitors of ATXN expression. The format is functional. A general note: qHTS replaces the single test concentration by a dilution series.
Chain of Ataxin-2 (Homo sapiens) (Q99700 whole entry): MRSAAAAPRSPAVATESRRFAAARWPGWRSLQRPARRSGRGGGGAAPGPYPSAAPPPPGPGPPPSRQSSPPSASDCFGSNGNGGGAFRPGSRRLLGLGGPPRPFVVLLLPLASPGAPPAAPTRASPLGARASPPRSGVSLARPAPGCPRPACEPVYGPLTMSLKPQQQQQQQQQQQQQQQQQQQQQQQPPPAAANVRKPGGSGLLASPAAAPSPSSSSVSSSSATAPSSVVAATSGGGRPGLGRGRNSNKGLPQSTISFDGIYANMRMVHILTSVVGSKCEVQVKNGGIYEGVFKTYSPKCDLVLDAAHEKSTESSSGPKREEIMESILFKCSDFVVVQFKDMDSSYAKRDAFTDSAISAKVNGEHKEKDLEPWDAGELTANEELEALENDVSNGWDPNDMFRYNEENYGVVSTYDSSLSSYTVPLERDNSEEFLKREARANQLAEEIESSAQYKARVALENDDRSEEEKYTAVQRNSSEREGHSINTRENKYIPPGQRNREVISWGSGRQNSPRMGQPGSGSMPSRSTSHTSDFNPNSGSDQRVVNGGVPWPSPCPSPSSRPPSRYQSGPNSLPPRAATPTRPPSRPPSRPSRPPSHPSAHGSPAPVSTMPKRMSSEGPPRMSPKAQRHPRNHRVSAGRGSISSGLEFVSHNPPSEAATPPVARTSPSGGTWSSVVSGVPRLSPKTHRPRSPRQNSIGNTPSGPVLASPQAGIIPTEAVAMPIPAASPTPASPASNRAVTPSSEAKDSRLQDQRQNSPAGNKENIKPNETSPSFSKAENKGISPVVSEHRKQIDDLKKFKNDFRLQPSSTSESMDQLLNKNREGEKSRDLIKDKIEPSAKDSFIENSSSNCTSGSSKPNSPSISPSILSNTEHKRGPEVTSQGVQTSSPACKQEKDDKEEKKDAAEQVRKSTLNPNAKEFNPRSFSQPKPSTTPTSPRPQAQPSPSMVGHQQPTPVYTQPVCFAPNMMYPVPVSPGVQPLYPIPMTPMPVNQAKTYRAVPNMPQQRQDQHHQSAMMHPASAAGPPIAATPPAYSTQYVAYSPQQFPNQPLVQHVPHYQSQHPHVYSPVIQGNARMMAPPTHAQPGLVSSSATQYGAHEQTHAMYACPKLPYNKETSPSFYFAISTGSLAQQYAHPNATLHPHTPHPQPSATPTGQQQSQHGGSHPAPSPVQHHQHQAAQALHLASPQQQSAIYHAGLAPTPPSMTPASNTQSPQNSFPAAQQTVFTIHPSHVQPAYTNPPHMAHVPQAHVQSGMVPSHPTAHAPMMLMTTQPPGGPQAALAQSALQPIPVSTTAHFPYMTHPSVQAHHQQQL
Take `NC(COCc1ccccc1)c1csc(NC(=O)Nc2cccc(Cl)c2)n1` (stereo not drawn): the Potency is 25.1 µM (active). As to `O=C(N/N=C/c1c(O)ccc2ccccc12)c1ccc(Br)o1`, the Potency entry is “inactive”. The same measure for `O=C1c2[nH]nc(-c3ccc(Br)cc3)c2C(c2cccc(O)c2)N1c1ccc(Cl)cc1` (stereo not drawn): 28.2 µM (active); for `O=S(=O)(c1ccc(F)cc1)N1CCc2ccccc2C1`: “inactive”; for `CCCCCC(=O)N1C[C@@H](n2cc(-c3ccc(F)cc3)nn2)[C@H](O)C[C@@H]1c1ccc(Cl)cc1`: 31.6 µM (active). With `CC(C)c1ccc(CN2CCN(C(=O)CCl)CC2)cc1`, the Potency is 15.8 µM (active). Next, `CCCCCc1c(-c2cccc(Br)c2)ncn1CCc1ccccc1OC`: 39.8 µM (active). `CC(=O)Nc1ccc2nc3c(=O)n(C)c(=O)n(C)c3nc2c1`: the Potency entry is “inactive”. Next, `NC(=O)CC(NC(=O)Cc1cccc2ccccc12)c1ccc(NCCOc2ccccc2)c([N+](=O)[O-])c1` (stereo not drawn): 17.8 µM (active); `CCC1Cc2c(nc(N)c3c(N)nc(N4CCOCC4)c(C#N)c23)O1` (stereo not drawn): “inactive”. The same measure for `Cc1cccc(C(=O)N2CCC(=O)N([C@H](COCc3ccc(Cl)cc3)Cc3ccccc3)CC2)c1`: 39.8 µM (active); for `Cc1ccc(Cn2nc(C)c(NC(=O)CSc3nc4c(c(C(F)(F)F)n3)CCc3ccccc3-4)c2C)cc1`: 20 µM (active); for `CC(=O)Nc1ccc2c(=O)n(-c3ccccc3)sc2c1`: 25.1 µM (active). Next, `Cc1ccc(N2CCN(S(=O)(=O)c3nnc(NC(=O)c4ccco4)s3)CC2)cc1`: “inactive”; `O=C(CCc1ccc(O)cc1)N/N=C/c1coc2ccccc2c1=O`: “inactive”; `Cc1ccc(S(=O)(=O)N(C)C)cc1-n1c(SCC(=O)N(C)C)nc2ccccc2c1=O`: “inactive”. Consider `CC(=O)CCC(=O)OCC(=O)c1ccc(C(F)(F)F)cc1`, for which the Potency result was “inactive”. Next, `CC(=O)N(C1=C(Cl)C(=O)c2ccccc2C1=O)c1ccc(C(=O)O)cc1`: “inactive”; `Cc1ccc(N2C(=O)/C(=C/NC3CCS(=O)(=O)C3)c3ccccc3C2=O)c(C)c1` (stereo not drawn): “inactive”. Consider `O=c1oc2c(CN3CCCCC3)c(O)ccc2cc1-c1nc2ccccc2[nH]1`, for which the Potency entry is “inactive”.

Turning to `COc1ccc(NC(=O)CSc2nnc3n2CCCCC3)cc1`, the Potency entry is “inactive”.

For `CCCSc1nsc(NC(=O)Nc2ccc(F)cc2F)n1`, the Potency is 31.6 µM (active). Turning to `C=CCC[C@@H](Cc1ccc(F)cc1)C(=O)OC[C@@H]1CCCN1C(=O)[C@@H](CC=C)CC(=O)N[C@@H](CO)Cc1ccccc1`, the Potency was 28.2 µM (active). The same measure for `CC(C)OCCCn1c(-c2ccco2)nc2nc3ccccc3nc21`: “inactive”; for `COc1ccc(-c2nc3ncccn3c2Nc2ccccc2)cc1`: “inactive”; for `CCN(CC)c1ccc2cc(C(=O)c3cccs3)c(=O)oc2c1`: “inactive”. The same measure for `COc1cccc(CN2C(=O)c3cccc(N)c3C2=O)c1`: “inactive”; for `Cc1ccc(CNC(=O)c2cc3c(=O)n4ccccc4nc3n(CC3CCCO3)c2=N)cc1` (stereo not drawn): “inactive”; for `O=c1c(Cl)cc(Cl)nn1-c1ccccc1`: 25.1 µM (active). The same measure for `C=CCN1C(=O)/C(=C/c2ccc(OC)cc2)S/C1=N/c1nccs1`: “inactive”; for `CC(NCC(O)COC1CCC(C(C)(C)C)CC1)c1ccccc1` (stereo not drawn): 35.5 µM (active); for `CCC(=O)c1cc2c(C)cc(=O)oc2c(C)c1OC(=O)C(C)C`: “inactive”. As for `CCCCN(C)CCCNC(=O)C1CCN(c2nc3ccc(CC)cc3s2)CC1`, the Potency is 28.2 µM (active). The same measure for `COc1cc2c(cc1OC)C(c1ccccc1Cl)N(C)CC2` (stereo not drawn): “inactive”. Next, `COc1ccccc1C1C=C(c2ccc(C(C)C)cc2)Nc2nnnn21` (stereo not drawn): “inactive”. The same measure for `COc1ccccc1CCn1cnc(-c2ccc(Br)cc2)c1C(C)C`: 25.1 µM (active); for `CC1CCC(NC(=O)c2nn(C)c3c2CS(=O)(=O)c2ccccc2-3)CC1` (stereo not drawn): 39.8 µM (active); for `Cc1cccc(NC(=O)CSc2nc3ccc(NC(=O)c4ccccc4)cc3s2)c1`: 39.8 µM (active).

As to `O=S(=O)(NC1CCSc2ccccc21)c1ccc(Cl)nc1` (stereo not drawn), the Potency result is “inactive”.

Turning to `Cc1ccc2oc(=O)c(S(=O)(=O)c3ccc(F)cc3)cc2c1`, the Potency entry is “inactive”. The same measure for `CCC(=O)Oc1ccc2c(c1)O/C(=C\c1ccco1)C2=O`: “inactive”; for `CCN1CCCC1CNC(=O)c1ccc2c(c1)NC(=O)/C(=C\c1ccc(C)cc1)S2` (stereo not drawn): 35.5 µM (active); for `Cc1ccccc1N1C(=O)C(Cc2ccc(F)cc2)S/C1=C(\C#N)C(N)=O` (stereo not drawn): “inactive”.

As to `COc1ccc(C2CC(c3ccccc3F)=NN2c2ccc(S(N)(=O)=O)cc2)cc1` (stereo not drawn), the Potency result is “inactive”. Take `Cc1cc(N/N=C/c2ccc([N+](=O)[O-])o2)nc2ccccc12`: the Potency entry was “inactive”. The same measure for `Cc1ccc(CC2(OCCN(C)C)CCC(C(C)(C)C)CC2)cc1` (stereo not drawn): 42.3 µM (active); for `CCOc1ccc(C(=O)CCN2CCOCC2)cc1`: 39.8 µM (active); for `FC(F)(F)c1ccccc1/C=N/Nc1ccccn1`: “inactive”. Turning to `C=CCn1c(N)c(C(=O)OCCC)c2nc3ccccc3nc21`, the Potency result is “inactive”. Next, `Cc1ccc(OCCCCCCN2CCNCC2)cc1`: “inactive”. The same measure for `Cc1ccc(Nc2cc(C)nc3nc(Cc4ccc(Cl)cc4)nn23)cc1`: 22.4 µM (active). As for `CN(C)c1ccc(/C=N/NC(=O)c2ccc3[nH]cnc3c2)cc1`, the Potency entry is “inactive”. With `COc1ccc(NS(=O)(=O)c2cccc(C(=O)NN=C(C)c3ccco3)c2)cc1`, the Potency result is “inactive”.

Take `O=C(COc1ccccc1F)NCc1ccc(-n2cccc2)cc1`: the Potency result was “inactive”.

Consider `Cc1oc(C(N)=O)cc1COc1ccc(C(N)=O)cc1`, for which the Potency entry was “inactive”.

As for `CC(=O)Nc1scc(C)c1-c1nc2ccccc2s1`, the Potency entry is “inactive”.

In the case of `O=C1NC(=S)S/C1=C/c1ccc(N2CCOCC2)o1`, the Potency is 10 µM (active). `CCOC(=O)CSc1nnc2n(-c3ccccc3)c(=O)c3c4c(sc3n12)CC(C(C)(C)C)CC4` (stereo not drawn): the Potency is 35.5 µM (active).
